Bioassay records (PubChem)
HCMV inh: qHTS Assay for inhibitors of the human cytomegalovirus (HCMV). HFF cells, HCMV-luciferase reporter, 72 h; active compounds read low. activity change, negative = inhibition, % at 57.5 µM. 410,000 compounds, 4.5% hits; in the data active means activity change below about -60%; inconclusive means no clear call, values can overlap the other calls; inactive means above about -39%
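Inhibition of viral replication was scored as loss of reporter luminescence in HFFs infected with HCMV-luciferase (MOI 1 PFU/cell) for 72 h; compounds tested at 2 doses, normalized to buffer and Salinomycin controls.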
VACV Venus inh: qHTS for Stage-Specific Inhibitors of Vaccinia Orthopoxvirus: Venus Reporter Primary qHTS | Vaccinia virus Venus reporter expression, fluorescence | Potency, µM (highest dose often 36.5 µM), inactives show at the highest dose activity change, negative = inhibition, actives largely listed as inhibitors | 330,000 compounds, 0.46% hits | AID 720580, 2013; calls by dose curve; tested in A549 cells; further: potency means the concentration at half of the fitted maximal effect; nearly all actives have a fitted effect of over 30% in size
FMDV antiviral: High Throughput Screening for Foot and Mouth Disease Virus Antivirals; 410,000 compounds, 1.2% hits; FMDV antiviral cell-based qHTS; Potency, µM (highest dose often 57.9 µM), inactives show at the top dose activity change, negative = inhibition, hits mostly inhibitors; calls by dose curve; tested in HEK293T cells; further: read-out not given here; potency means the concentration at half of the fitted maximal effect; nearly all actives have a fitted effect of over 45% in size
Vaccinia mCherry: qHTS for Stage-Specific Inhibitors of Vaccinia Orthopoxvirus: mCherry Reporter Primary qHTS | Vaccinia virus mCherry reporter infection, fluorescence | Potency, µM (top dose mostly 36.5 µM), for inactives: top-dose activity change, negative = inhibition, most hits filed as inhibitors | 310,000 compounds, 0.63% hits | AID 720579, 2013; calls by dose curve; tested in A549 cells; further: potency means the concentration at half of the fitted maximal effect; nearly all actives have a fitted effect of over 35% in size
HCV inh: qHTS Assay for Inhibitors of Hepatitis C Virus (HCV) | Huh7.5.1 HCVcc-Cre infection, luciferase reporter, 44 h | Potency, µM (highest dose often 41.8 µM), for inactives: top-dose activity change, negative = inhibition, most hits filed as inhibitors | 340,000 compounds, 3.4% hits | AID 651820, 2012; active means well fitted inhibition curve with a large enough effect; inconclusive means small, poorly fitted or top-dose-only effect, or another doubt; inactive means no such curve, though single readings can be large or run the other way; further: potency means the concentration at half of the fitted maximal effect
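Infectious HCVcc-Cre (~0.5 moi) was added to cells just after compound, with cells seeded 4 h earlier at 1,000 per well. Luciferase activity after 44 h culture reported infection; substrate was incubated 15 min at room temperature before reading.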
* marks the source's active call; other numbers are inactive results; i = inactive; ? = inconclusive; nt = no result shown; [ ] = dose if it differs, or a comment. Hits are enriched below; roughly 7.3% of the tested compounds scored in any of these assays. On the % scale 0 is the no-effect control and ±100 the full control effect.

SMILES	HCMV inh	VACV Venus inh	FMDV antiviral	Vaccinia mCherry	HCV inh
COc1ccc(NC(=S)N(CCC(C)C)C2CCN(C(C)C)CC2)cc1	-31	nt	-12%	nt	?
Cc1ccc(S(=O)(=O)N2CCC(C(=O)Nc3ccc(C)c(Cl)c3)CC2)cc1	20	-11%[7.34 µM]	?	-14%[7.34 µM]	nt
Cc1cccc(C(=O)Nc2ccc(N3CC=C(c4ccccc4C)CC3)c(C(=O)O)c2)c1	18	-8%	28%	-1%	nt
Cc1ccc(C)c(N2CCN(C(=O)C3CCCN(Cc4nc(-c5cccc(Cl)c5)oc4C)C3)CC2)c1 (stereo unspecified)	0	-6%	?	i	nt
CCOc1ccc(CNC(=O)Cn2cc3c(n2)-c2c(oc(C(=O)N4CCOCC4)c2C)CC3)cc1	-63*	-22%	-30%	-2%	nt
O=C(O)c1cccc(NC(=S)NC(NC(=O)c2cccc([N+](=O)[O-])c2)C(Cl)(Cl)Cl)c1 (stereo unspecified)	-19	nt	-3%	nt	30%
COc1cc(NC(=O)COCc2cc(-c3ccc(F)cc3)on2)cc(OC)c1OC	-27	-9%	-12%	-17%	nt
CCOC(=O)COc1ccc2ccccc2c1/C=C/[N+](=O)[O-]	-99*	-8%	13µM*	-18%	?
COc1ccc(NC(=O)CCS(=O)(=O)c2nc(-c3cccs3)cc(C(F)(F)F)n2)cc1	-101*	-16%[7.34 µM]	?	-10%[7.34 µM]	nt
COc1ccc(-c2noc(N3CCC(C(=O)N(C)c4cc(Cl)ccc4OC)CC3)n2)cc1	-13	-22%	?	-20%	nt
O=C(NCc1ccc(F)cc1)c1ccc(NC(=O)N2CC3CCCN3c3ccccc32)cc1 (stereo unspecified)	5	-4%	0%	-5%	nt
C[N+]1(CC(=O)NNc2c3ccccc3nc3ccccc23)CCOCC1	-96*	nt	nt	nt	nt
O=C(OCc1ccc(F)cc1)c1ccc2c(c1)-c1ccccc1C2=O	-2	-19%	44%	nt	-29%
Clc1cccc(Cl)c1CNc1ccc(N2CCCC2)cc1	-77*	10%	-9%	-6%	?
CC[n+]1c(/C=C/N(C)c2ccccc2)n(-c2ccccc2)c2ccc(-c3nc4ccccc4s3)cc21	nt	4.5µM*	6.3µM*	?	5.6µM*
Cn1cnnc1SCC(=O)c1ccc(OC(F)F)cc1	-78*	nt	4%	nt	8%
NC(=O)CSc1nnc(-c2cc(-c3cccs3)nc3ccccc23)o1	-18	1.6µM*	-12%	?	?
Cc1ccccc1CNC(=O)C1CCN(c2nnc(C)c3c(C)n(-c4ccccc4)nc23)CC1	-2	-30%	-10%	-26%	nt
O=C(Nc1ccc(-c2csc(-c3ccccc3)n2)cc1)c1ccccc1	-101*	nt	0%	nt	?
CCN(CC)CCCNC(=O)CSc1nc2c(c(C(F)(F)F)n1)CCc1ccccc1-2	5	-21%	-15%	-20%	16µM*
CCCCC/C=C\C/C=C\CCCCCCCC(=O)NCC(=O)O	nt	-11%[3.33 µM]	-9%[6.7 µM]	-15%[3.33 µM]	nt
COc1ccc(C(=O)/C=C/c2ccc(OC)c(CN3CCOCC3)c2)cc1	-77*	?	14µM*	10µM*	11%
Cn1c(CNC(=O)c2ccco2)nnc1SCC(=O)c1ccccc1	-3	-9%	-4%	i	-6%
COc1ccccc1C(=O)Nc1nc2ccccc2s1	-99*	nt	1.8µM*	nt	?
S=C(NCCc1ccccc1)NN=C1CCCCCC1	-92*	-6%	54%	-19%	14%
CCOc1cc(C2c3c(oc4ccccc4c3=O)C(=O)N2Cc2ccc3c(c2)OCO3)ccc1O (stereo unspecified)	-9	-28%	72%	?	nt
